Source: PubChem BioAssay
The entries come from a sample that favours hits as a whole.
RBX1-CUL1 inh – inhibitors of human ROC1-CUL1 ubiquitin ligase activity. inhibition, % at 10 µM. E3 ubiquitin-protein ligase RBX1 (Homo sapiens) + Cullin-1 (Homo sapiens), P62877+Q13616. 0.6% of 140,000 active. in vitro K48 di-Ub FRET, acceptor:donor ratio, 45 min; in the data active = inhibition above about 25%
Target sequence (P62877 whole entry, looked up): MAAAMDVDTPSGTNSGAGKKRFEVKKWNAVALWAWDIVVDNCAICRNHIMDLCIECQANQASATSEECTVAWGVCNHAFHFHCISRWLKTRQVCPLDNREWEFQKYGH
Target sequence (Q13616 whole entry, looked up): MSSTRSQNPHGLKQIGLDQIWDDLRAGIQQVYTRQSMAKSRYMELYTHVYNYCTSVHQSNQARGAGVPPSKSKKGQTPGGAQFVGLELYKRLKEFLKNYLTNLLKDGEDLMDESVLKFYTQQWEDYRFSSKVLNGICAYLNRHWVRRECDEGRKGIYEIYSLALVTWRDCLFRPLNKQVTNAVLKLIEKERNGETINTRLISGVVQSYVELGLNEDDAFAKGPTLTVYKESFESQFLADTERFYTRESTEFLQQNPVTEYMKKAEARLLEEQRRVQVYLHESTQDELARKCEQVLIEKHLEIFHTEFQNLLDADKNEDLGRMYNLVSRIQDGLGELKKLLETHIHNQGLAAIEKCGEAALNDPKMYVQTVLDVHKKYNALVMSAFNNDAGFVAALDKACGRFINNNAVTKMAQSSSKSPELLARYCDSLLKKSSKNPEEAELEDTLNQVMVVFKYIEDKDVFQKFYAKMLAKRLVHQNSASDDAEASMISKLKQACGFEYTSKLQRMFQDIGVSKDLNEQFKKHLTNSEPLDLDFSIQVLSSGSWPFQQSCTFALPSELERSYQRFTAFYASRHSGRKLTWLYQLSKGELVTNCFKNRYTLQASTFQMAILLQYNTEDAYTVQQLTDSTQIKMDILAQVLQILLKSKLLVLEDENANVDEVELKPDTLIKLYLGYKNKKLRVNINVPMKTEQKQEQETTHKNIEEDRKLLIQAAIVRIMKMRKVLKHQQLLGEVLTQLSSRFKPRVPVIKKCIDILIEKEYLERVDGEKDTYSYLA
The depositor's hits bear a star.

Screening CC(=O)c1sc(N2C(=O)C(=O)C(C(=O)c3cc4ccccc4o3)C2c2ccc(F)cc2)nc1C (stereo not given) returned RBX1-CUL1 inh -1.
Screening N#C/C(=N/O)C(=O)NC(=O)c1ccccc1 returned RBX1-CUL1 inh -1.
For N#Cc1c(Nc2ccccc2)sc(C(=O)c2ccc(Br)s2)c1N the results were RBX1-CUL1 inh 4.
For CCS(=O)(=O)Nc1cc(C(=O)NCCc2cnccn2)c2c(c1)nc(-c1ccccc1)n2C the results were RBX1-CUL1 inh 4.
Screening Cc1ccc(NC(=O)CN2C(=O)S/C(=C\c3cccn3-c3cccc(C(=O)O)c3)C2=O)cc1C returned RBX1-CUL1 inh 48*.
O=C(CN1C(=O)S/C(=C\c2ccco2)C1=O)c1ccc(Br)cc1 was read as RBX1-CUL1 inh -1.
For O=C1C(Cl)=C(N2CCN(S(=O)(=O)c3ccc(Cl)cc3)CC2)C(=O)c2ccccc21 the results were RBX1-CUL1 inh 1.
For Brc1ccc(-c2nc(N3CCNCC3)c3ccccc3n2)cc1 the results were RBX1-CUL1 inh 1.
Screening CC(C)(C)C(=O)N1CCC(N2CCCC(C(=O)NC3CC3)C2)CC1 (stereo not given) returned RBX1-CUL1 inh 2.
Screening CCN1CCN(C(c2cccc(OC)c2)C2C(=O)C=C(C)N(Cc3ccco3)C2=O)CC1 (stereo not given) returned RBX1-CUL1 inh -4.
Screening Cc1ccc(Cl)cc1N1CCN(c2nc3c([nH]2)c(=O)n(C)c(=O)n3C)CC1 returned RBX1-CUL1 inh -4.
`COc1ccc(OC)c(N2CC(C(=O)N3CCN(c4ccccc4)CC3)CC2=O)c1` (stereo not given) gave RBX1-CUL1 inh -1.
`O=C1NN(c2ccc(I)cc2)C(=O)/C1=C\c1ccc(-c2cccc(C(=O)O)c2)o1` gave RBX1-CUL1 inh 33*.
Screening CC(=O)c1sc2ccccc2c1SC#N returned RBX1-CUL1 inh 0.
For CCOC(=O)c1sc2nc(C34CC5CC(CC(C5)C3)C4)cc(C(F)(F)F)c2c1N the results were RBX1-CUL1 inh 2.
For CN(C)OC(=O)c1ccc(-c2c[n+]3ccccc3n2C)cc1 the results were RBX1-CUL1 inh 3.
COC(=O)c1c(-c2ccc(F)cc2)csc1NC(=O)c1cc([N+](=O)[O-])ccc1Cl was read as RBX1-CUL1 inh -1.
`CC(C)n1c(/C=C(/OC(=O)c2ccc(F)cc2)c2ccc(F)cc2)nc2ccccc21` gave RBX1-CUL1 inh -1.
For COC(=O)CN1C(=O)S/C(=C/c2ccc(-c3cccc(C(=O)O)c3C)o2)C1=O the results were RBX1-CUL1 inh 7.
N#CC1C(=N)Oc2cc(O)c(C=Nc3cc(C(F)(F)F)ccc3Cl)cc2C1c1ccco1 (stereo not given) was read as RBX1-CUL1 inh 85*.
Screening COc1ccc(Cl)cc1NC(=O)c1c(NCc2ccc(C)o2)sc2c1CCC(C)C2 (stereo not given) returned RBX1-CUL1 inh -3.
O=C(NCC1CCCO1)c1cccc(Cl)c1 (stereo not given) was read as RBX1-CUL1 inh -11.
`CCCc1[nH]nc2c1C(c1cccc(OCC)c1OCc1ccccc1Cl)C(C#N)C(=N)O2` (stereo not given) gave RBX1-CUL1 inh 15.
For COc1ccc(NC(=O)c2nn(C)c3c2CSc2ccc(C)cc2-3)cc1OC the results were RBX1-CUL1 inh 6.
For Cc1cccc(OCCOc2c(Cl)cc(Cl)cc2/C=C2\C(=O)NN(c3ccccc3)C2=O)c1 the results were RBX1-CUL1 inh 98*.
Screening O=C1S/C(=C\c2cc(Cl)c(O)c(Cl)c2)C(=O)N1c1cccc(Cl)c1 returned RBX1-CUL1 inh 5.
`CCOc1ccc2c(c1)-c1c(ssc1=Nc1cccc(F)c1)C(C)(C)N2` gave RBX1-CUL1 inh 4.
Screening O=C1c2ccccc2-c2nc3ccc(Cl)cc3nc21 returned RBX1-CUL1 inh -2.
For O=C1c2ccccc2C(=O)N1CN1CCCCCC1 the results were RBX1-CUL1 inh 4.
CC(C)(C)c1ccc(C(=O)Oc2cccc(/C=C3\C(=N)N4N=C(c5ccco5)SC4=NC3=O)c2)cc1 was read as RBX1-CUL1 inh 96*.
For CC1=C(C#N)C(=O)N(CC(C)C)C(=O)/C1=C/c1ccc(-c2ccc(Cl)cc2)o1 the results were RBX1-CUL1 inh 0.
Screening COc1ccc(C2C(C#N)C(=N)SC(=N)C2C#N)cc1OC (stereo not given) returned RBX1-CUL1 inh 1.
`COc1ccc(/C=N/Nc2nc3c(s2)CCCC3)cc1` gave RBX1-CUL1 inh 55*.
For Cc1cccc(NC(=O)CN2C(=O)S/C(=C\c3cccn3-c3cccc(C(=O)O)c3)C2=O)c1 the results were RBX1-CUL1 inh 10.
Screening Cc1ccc(/C=C/C(=O)Nc2nc(-c3ccc(C)c(C)c3)cs2)o1 returned RBX1-CUL1 inh -4.
For COc1ccc(OCCCOc2ccc(/C=C3/C(=N)N4C=C(C)SC4=NC3=O)cc2)cc1 the results were RBX1-CUL1 inh 7.
`CCN1CC(CNC2CCN(c3ccc(CC(=O)NCCc4cccc(F)c4)cc3)CC2)CC1=O` (stereo not given) gave RBX1-CUL1 inh 2.
O=C(Cc1cccs1)Nc1ccc(Cc2cccc(NC(=O)Cc3cccs3)c2C(=O)O)cc1C(=O)O was read as RBX1-CUL1 inh 27*.
`CC(=O)c1sc(N2C(=O)C(=O)C(C(=O)c3cc4ccccc4o3)C2c2ccc(O)cc2)nc1C` (stereo not given) gave RBX1-CUL1 inh 11.
Screening CC(=O)NCCC1CCCCN1c1nc2nonc2nc1N1CCSCC1 (stereo not given) returned RBX1-CUL1 inh -4.
`CCOC(=O)c1ccc(N=C2S/C(=C/c3cc(OC)c(OC)c(OC)c3)C(=O)N2CC)cc1` gave RBX1-CUL1 inh 4.
CCC(C)Oc1ccc(/C=C2\C(=O)N(c3ccccc3)N=C2C)cc1Br (stereo not given) was read as RBX1-CUL1 inh 19.
For CCOc1ccc(-c2csc(NC(=O)c3ccc(S(=O)(=O)N(CC)CC)cc3)n2)cc1 the results were RBX1-CUL1 inh -5.
`COc1ccccc1NC(=O)c1sc(N)c(C#N)c1C` gave RBX1-CUL1 inh -2.
Screening Cc1cc(C=C2C(=O)NC(=S)NC2=O)c(C)n1-c1sc2c(c1C(=O)Nc1ccccc1)CCCC2 returned RBX1-CUL1 inh -2.
Screening Cc1cc(Br)ccc1NC(=O)CN1CCC(C)CC1 returned RBX1-CUL1 inh 98*.
`Cc1ccc(C)c(OS(=O)(=O)c2ccccc2C)c1` gave RBX1-CUL1 inh 6.
`COC(=O)c1nnn(Cc2ccccc2OC)c1C(=O)OC` gave RBX1-CUL1 inh 4.
For COc1cc2c(cc1OC)C1=C(C3=CCC(=O)[C@@]3(C)CC1)[C@H](C)S2 the results were RBX1-CUL1 inh 25*.
CCOc1ccc(N=C2NC(=O)/C(=C/c3cc(Br)c(OC)c(OC)c3)S2)cc1 was read as RBX1-CUL1 inh 9.
For O=C(/C=C/c1cccnc1)c1ccc2c(c1)OCCO2 the results were RBX1-CUL1 inh 71*.
O=C1N=C(Cc2ccc(-c3ccc(Cl)c(Cl)c3)o2)C(=O)N1Cc1ccccc1 was read as RBX1-CUL1 inh -8.
Cc1ccc(N2NC(=O)/C(=C/c3ccc(F)cc3)C2=O)cc1 was read as RBX1-CUL1 inh 71*.
Screening c1ccc(-c2cc(N3CCCCC3)ncn2)cc1 returned RBX1-CUL1 inh -4.
`Cc1c(CC(=O)N2CCC(O)CC2)c2c(n1CC(C)C)CC(C)(C)CC2=O` gave RBX1-CUL1 inh -3.
For CC(C)(C)c1ccc(-c2nnc(SCC(N)=O)o2)cc1 the results were RBX1-CUL1 inh 8.
For NC(=O)C1(c2ccc(Cl)cc2)CCCC1 the results were RBX1-CUL1 inh 0.
Screening COc1ccc(C(=O)c2cc(C)ccc2OC)cc1 returned RBX1-CUL1 inh -1.
